Sampled rows, rich in hits. Any-hit rate of the full collection: about 5.9%.
KB-V1 cytotox = kills drug-selected multidrug resistant KB-V1 cells; KB-V1 MDR cells viability, CellTiter-Glo, 72 h; Potency, µM (titrated, usually from 46.1 µM), most hits filed as cytotoxic; hit rate 3.4% among 400,000; AID 1347076; also: nearly all actives have a fitted effect of over 60% in size
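Following 72 h at 37 degrees C with compound, KB-V1 cell viability was read by CellTiter-Glo luminescence, medium being phenol-red-free DMEM plus 10% FBS; concentration-response parameters came from normalized, curve-fitted qHTS data.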
ATXN2 expr inh = inhibitors of ATXN2 expression; Potency, µM (titrated, usually from 57 µM), usual class: inhibitors; HEK-293 ATXN2-luciferase reporter, luminescence, 24 h; hit rate 0.72% among 360,000; also: nearly all actives have a fitted effect of over 55% in size
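ATXN2-luciferase reporter cells (luciferase flanked by upstream and downstream ATXN2 gene portions) were treated 24 h at 37 °C with compounds at up to 57 uM. SteadyGlo luminescence gave expression; GF-AFC fluorescence gave viability.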
HepG2 tox = kills HepG2 cells in TGF-b inhibitor counter-screen | hit rate 0.76% among 410,000 | AID 588856 | Potency, µM (top dose mostly 46.1 µM), actives largely listed as cytotoxic | HepG2 CAGA-GFP viability, ATP luminescence, 18 h
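HepG2 CAGA-GFP cells (1000/well, DMEM with 1% FBS) received compound, then TGF-beta at 500 pg/mL final, and were incubated 18 hours at 37 degrees C. Viability was read by CellTiter-Glo luminescence. Media-only wells were set as complete cell-killing and DMSO as no toxicity.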
TGFb inhibitor = TGF-b pathway inhibition; HepG2 CAGA-GFP TGF-b/SMAD3 reporter, GFP fluorescence, 18 h; TGF-beta stimulated, 500 pg/mL final; Potency, µM (highest dose often 46.1 µM), usual class: inhibitors; hit rate 1.2% among 410,000; AID 588855; also: nearly all actives have a fitted effect of over 65% in size
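HEPG2 CAGA-GFP reporter cells (1000/well, DMEM with 1% FBS) received compounds, then recombinant TGF-beta at 500 pg/mL final for 18 hours at 37 degrees C. Per-cell GFP summed per well was normalised to unstimulated and stimulated DMSO controls before curve fitting.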
S2 tox = viability counter-screen for ATXN expression inhibitors; S2 cells (HEK-293 line with an ATXN2-luciferase reporter) viability, CellTiter-Fluor protease fluorescence, 24 h; Potency, µM (series often up to 56.7 µM), hits mostly cytotoxic; hit rate 0.49% among 400,000; AID 651635; also: nearly all actives have a fitted effect of over 40% in size
KB-3-1 tox = kills parental KB-3-1 adenocarcinoma cells; hit rate 1.4% among 400,000; KB-3-1 viability, CellTiter-Glo ATP luminescence, 72 h; Potency, µM (highest dose often 46.1 µM), actives largely listed as cytotoxic; also: nearly all actives have a fitted effect of over 60% in size
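Here the drug-naive KB-3-1 line serves as comparator for MDR sub-line selectivity; cells received compound titrations, 72 h at 37 °C, then CellTiter-Glo readout.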
Hits are given with their value; n = inactive; u = inconclusive; x = not tested or not shown; ! = not confirmed by another sample; [ ] = dose if it differs, or a comment. Calls follow the shape of the dose curve; as a rule, active = well fitted curve in the direction sought with a large enough effect; inconclusive = small, poorly fitted or top-dose-only effect, or another doubt; inactive = no such curve, though single readings can be large; an effect the other way counts as inactive or inconclusive.

SMILES	KB-V1 cytotox	ATXN2 expr inh	HepG2 tox	TGFb inhibitor	S2 tox	KB-3-1 tox
CCn1c(=O)c2cc(C(=O)N(C)c3cc(C)ccc3OC)sc2c2ccccc21	23µM	x	n	u	u	n
CCSc1nsc(NC(=O)Nc2ccccc2F)n1	16µM	n	n	u	u	u
COc1ccccc1N1CCN(C(=O)c2cnn(-c3ccc(C)c(C)c3)c2C2CCN(C(=O)OC(C)(C)C)CC2)CC1	n	x	n	n	x	21µM
Cc1ccc(S(=O)(=O)N2CCCCC2CCNC(=O)C(=O)NCCc2ccco2)cc1 (stereo not given)	6.51µM	n	n	n	n	5.17µM
COc1cccc(NC(=O)CCc2nc(-c3ccccc3F)no2)c1	n	n	n	n	n	n
O=C(Cn1cnc2c(nnn2Cc2ccc(F)cc2)c1=O)N1CCCc2ccccc21	16µM	n	n	n	u	n
N#CCSc1nnc2sc3ccccc3n12	n	n	n	n	n	n
Nn1c(-c2ccc(F)cc2)nc2ccccc2c1=O	n	n	n	n	n	n
COCCCNC(=S)NNC(=O)c1ccc(C(C)(C)C)cc1	u	x	n	n	n	n
COc1ccc(-c2cc(NC(C)=O)c3ncc(-c4cccc(C(F)(F)F)c4)n3c2)c(OC)c1	n	n	n	u	u	n
CCCCC(CC)CNC(=O)CC(C)OC(=O)CCC(=O)O (stereo not given)	x	n	x	x	n	x
COc1ccc(CN2C(=O)CN(S(C)(=O)=O)CC2(C)C(=O)NC(C)C)cc1 (stereo not given)	n	x	x	x	x	n
COc1ccc(CNC(=O)C[C@H]2C(=O)N(Cc3ccc(OC)cc3)C[C@@H]2Cc2ccccc2)cc1	13µM!	u	n	u	u	n
COC(=O)c1ccccc1NC(=O)N1CCC(n2c(C)nc3cccnc32)CC1	n	n	n	n	n	n
COc1cccc(NC(=O)c2cccc(OC)c2OC)c1	n	n	n	n	n	n
COc1ccc(Nc2nc(C(=O)NCc3ccco3)cs2)cc1	16µM	x	n	u	n	16µM
COc1cc(C(=O)Oc2ccc(/C=N/NC(=O)c3ccncc3)cc2)cc(OC)c1OC	n	n	n	n	n	n
O=c1cc(O)c2c(=O)n(-c3ccccc3)c3c(c2o1)CCCCC3	16µM	n	n	n	n	n
CCCCCCc1cc2cc(C(=O)OCC)c(=O)oc2cc1O	n	x	n	n	n	n
CCCCN1C2=NC(c3ccccc3)CN2c2ccccc21 (stereo not given)	n	n	6.3µM	n	n	n
Cc1nc(N2CCN(c3ccccn3)CC2)c2c(C)c(C(=O)N3CCN(c4ccccc4F)CC3)sc2n1	21µM	u	n	n	u	u
CCOC(=O)N1CCN(c2ccc([N+](=O)[O-])cc2F)CC1C (stereo not given)	23.1µM	n	n	n	n	n
Cc1ccn2c(=O)c(C(=O)NCCCN3CCCC3=O)c(O)nc2c1	n	n	n	n	n	n
COc1cc2nc(N3CCCC(O)C3)c(CNCc3ccccc3F)cc2c(OC)c1OC (stereo not given)	x	x	x	x	n	x
CCOc1ccc(Br)cc1C1C(C(=O)OC)=C(N)Oc2cc(N(C)C)ccc21 (stereo not given)	23µM	n	n	u	n	u
SMILES	KB-V1 cytotox	ATXN2 expr inh	HepG2 tox	TGFb inhibitor	S2 tox	KB-3-1 tox
CCN(CC)CCNc1cccc2sc3ccccc3c(=O)c12	u	x	n	n	n	n
CC(C)c1cc(C(=O)N2CCCC(CCC(=O)NCc3ccccc3F)C2)n(C)n1 (stereo not given)	9.2µM	n	n	n	n	u
CSCCC(NC(=O)c1ccc([N+](=O)[O-])cc1Cl)C(=O)OCC(=O)NCC(F)(F)F (stereo not given)	u	n	n	n	n	n
CCN(CC)c1ccc(C(=C2C=CC(=[N+](CC)CC)C=C2)c2ccc(N(CC)CC)cc2)cc1	u	u	11µM	2.2µM	x	u
O=C(C[n+]1cccc(Br)c1)c1ccc2ccccc2c1	u	x	n	n	x	u
COCc1ccc(O)c2ncccc12	12µM	u	n	1.6µM	u	15µM
COc1cc(-c2c(CCO)sc3ccccc23)cc(OC)c1OC	20.6µM	n	x	x	n	u
Cc1ccc(NC(=O)c2nc(S(=O)(=O)Cc3ccccc3F)ncc2Cl)cc1C	u	x	n	u	x	u

Compound activity from PubChem.
